Data taken from PubChem BioAssay (NCATS).
Unmarked numbers belong to inactive results. Inconclusive results are not listed. Where a call stands in place of a potency, no number is given. Active and inactive are the calls of the source. Unless noted, the call rests on the fitted dose curve; in most records, active means well fitted curve in the direction sought with a large enough effect; inconclusive means small, poorly fitted or top-dose-only effect, or another doubt; inactive means no such curve, though single readings can be large; an effect the other way counts as inactive or inconclusive.

Legend:
[1] = molecular target: Thioredoxin reductase 1, cytoplasmic (Rattus norvegicus) (UniProt O89049); experiment: qHTS Assay for Substrates of Mammalian Selenoprotein Thioredoxin Reductase 1 (TrxR1) (AID 488772);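 further: series mostly up to about 57 µM; a drop in NADPH fluorescence below the no-compound background marks a TrxR1 substrate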
Procedure, shortened: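 In this dual-purpose format, potential substrates are identified from the first fluorescence read after selenite addition, not from the 8-minute delta. Rat enzyme is preincubated with NADPH and then with compound at ~22 deg C.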

[2] = molecular target: Thioredoxin reductase 1, cytoplasmic (Rattus norvegicus) (UniProt O89049); experiment: qHTS Assay for Inhibitors of Mammalian Selenoprotein Thioredoxin Reductase 1 (TrxR1) (AID 488773);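 further: drop in NADPH fluorescence over an 8 min run after selenite addition; series mostly up to about 57 µM; nearly all actives have a fitted effect of over 40% in size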
Procedure, shortened: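 Inhibition is scored from the loss of NADPH fluorescence between first and last reads of an 8-min kinetic run. Selenite (400 uM) was the substrate, added after 15 min compound preincubation at room temperature.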

[3] = molecular target: Flap endonuclease 1 (Homo sapiens) (UniProt P39748); experiment: qHTS Validation Assay for the Inhibitors of Human Flap endonuclease 1 (FEN1) (AID 488816)
Procedure, shortened: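 Enzyme reagent 10 nM; cpds pinned; 15 min RT preinc.; substrate 50 nM final; reads t=0 and 15 min; no-enzyme buffer wells as neg. control; normalized data, 4-parameter Hill fit.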

[4] = molecular target: Methanococcus maripaludis chaperonin (MmCpn) (UniProt Q6LX38); experiment: High-Throughput Screening for Modulators of Cytosolic Chaperonin Activity: MmCpn Primary Screen (AID 488978);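 further: 50 nM MmCpn enzyme hydrolysing 30 µM ATP at 37 °C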
Procedure, shortened: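 MmCpn at 50 nM final was preincubated 5 min at RT with compound. ATP was then added at 30 uM final for 10 min at 37 C. ADP formed was detected by Transcreener HTRF (665/590 nm).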

[5] = molecular target: D(1A) dopamine receptor (Homo sapiens) (UniProt P21728); experiment: HTS Assay for Allosteric Agonists of the Human D1 Dopamine Receptor: Primary Screen for Agonists (AID 488981)
Procedure, shortened: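 Tetracycline-induced HEK293 Trex D1 cells with forced coupling to calcium, loaded with no-wash calcium dye; kinetic fluorescence read 180 s after compound addition for agonism, then a further 180 s after an EC20 dopamine challenge for potentiation.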

[6] = molecular target: D(1A) dopamine receptor (Homo sapiens) (UniProt P21728); experiment: HTS Assay for Allosteric Agonists of the Human D1 Dopamine Receptor: Primary Screen for Antagonists (AID 488983);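 further: calcium flux response to an EC80 dopamine challenge measured with no-wash dye; nearly all actives have a fitted effect of over 65% in size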
Procedure, shortened: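 Calcium flux readout, no-wash dye, inducible HEK293 T-REx D1 line (force-coupled). Compound added after 10 s baseline, 180 s kinetic read; then dopamine at EC80, further 180 s read.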

[7] = qHTS for Inhibitors of Cell Surface uPA Generation: Validation Assay (AID 493164);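 further: RAW 264.7 macrophage cells exposed to compound for 18 h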
Procedure, shortened: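 Compounds are titrated over seven points (2.45 nM–38.3 uM final) onto pre-plated RAW 264.7 cells and incubated for 18 h. Retained intracellular ATP, measured with ATP-Lite, indicates blocked lethal factor entry.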

[8] = molecular target: Peptidyl-prolyl cis-trans isomerase NIMA-interacting 1 (Homo sapiens) (UniProt Q13526); experiment: qHTS Validation Assay to Find Inhibitors of Pin1 (AID 504536; active means well fitted inhibition curve with a large enough effect in the polarisation, with a control signal flat, not every such curve was filed as active; the % refers to the polarisation)
Procedure, shortened: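 Fluorescence polarization competition: compounds (titration) displace HiFluor-488-labeled Pin1-1b peptide from Pin1 (0.3 uM final) in pH 7.5 HEPES buffer with DTT, 10 min at room temperature; %Activity normalized to no-enzyme wells, curves fitted.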

[9] = molecular target: Phosphoglycerate kinase, glycosomal (Trypanosoma brucei brucei) (UniProt P07378); experiment: qHTS Validation Assay to Find Inhibitors of Phosphoglycerate Kinase (AID 504547)
Procedure, shortened: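 Compounds are pinned into the substrate/PGK mixture, and GAPDH (100nM final) is added to start the reaction by producing 1,3-BPG. After 60 minutes at room temperature, Kinase-Glo Plus is added and luminescence is measured 10 minutes later.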

[10] = molecular target: phosphoglycerate mutase (Leishmania major) (UniProt Q4Q090); experiment: qHTS Validation Assay to Find Inhibitors of Phosphoglycerate Mutase (AID 504548); further: series mostly up to about 58 µM
Procedure, shortened: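 Lm PGAM at 1.25 nM final with substrate in 100 mM TEA pH 7.6, 5 mM MgCl2, 0.01% Tween-20; 45 min at room temperature. Kinase-GloPlus added, 10 min, end-point luminescence read.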

[11] = qHTS for Inhibitors of ATXN expression: Validation of Cytotoxic Assay (AID 588349)
Procedure, shortened: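 Cytotoxicity counter-screen: HEK293 cells exposed to compound titrations, 72 hr, 37 degrees C. Read-out is intracellular ATP (CellTiter Glo luminescence) as a viability measure.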

[12] = qHTS for Inhibitors of ATXN expression: Validation (AID 588378); further: series mostly up to about 57 µM; nearly all actives have a fitted effect of over 75% in size
Procedure, shortened: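 HEK293 cells carrying ATXN2-firefly luciferase reporter, treated with compound 24 h at 37 °C. Viability read first by CellTiter-Fluor (405/525 nm), then reporter expression by Bright-Glo luminescence; controls were a known ATXN2 expression inhibitor and a luciferase inhibitor.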

[13] = molecular target: Glucagon-like peptide 1 receptor (Homo sapiens) (UniProt P43220); experiment: qHTS of GLP-1 Receptor Agonists: LOPAC Validation (AID 624148);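 further: higher luminescence signal means agonism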
Procedure, shortened: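 HEK293 cells stably co-expressing GLP-1R and a cAMP-responsive luciferase reporter, plated 12 hours before compound, then incubated 4-6 hr at 37 deg C. Luminescence read 12 min after detection reagent.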

[14] = qHTS of Nrf2 Activators: LOPAC Validation (AID 624149)
Procedure, shortened: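 AREc32_Fluc cells, 1000/well, OPTI-MEM + 5% FBS, o/n 37 deg C 5% CO2; compound pin-transfer, 24 hr 37 deg C; Steady-Glo 30 min RT, luminescence read.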

[15] = HTS Assay for Allosteric Antagonists of the Human D2 Dopamine Receptor: Hit Validation in HTRF (AID 624455)
Procedure, shortened: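 HTRF read-out; cells stably expressing D1 receptor; hits scored for inhibition of D1-mediated response. Primary screen: calcium flux, force-coupled inducible Hek293 Trex D2 line, antagonism vs EC80 dopamine.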

[16] = molecular target: Transient receptor potential cation channel subfamily V member 1 (Homo sapiens) (UniProt Q8NER1); experiment: HTS Assay for Compounds that Act as Enhancers of the Vanilloid Receptor 1 (AID 488979)
Procedure, shortened: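 TRPV1 cells loaded with Fluo-8 calcium dye; compound added and Ca2+ signal (ex 480/em 520 nm) followed 3 min, then capsaicin at EC20 added and read 2 more min to detect enhancement.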

[17] = molecular target: Cytochrome P450 1A2 (Homo sapiens) (UniProt P05177); experiment: p450-cyp1a2 (AID 410; calls by dose curve; further: potency means the concentration at half of the fitted maximal effect)
Procedure, shortened: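 20nM CYP1A2, 100uM Luciferin-ME (=Km), 100mM KPO4; cpd 10 min RT; +NADPH regen, 60 min RT; stop/detect 20 min; luminescence. Normalized to furafylline 57 uM = full inhibition.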

[18] = molecular target: Glucocorticoid receptor (Homo sapiens) (UniProt P04150); experiment: GR-GFP Redistribution (AID 450;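 active means compounds whose dose series gives a full or clear partial fitted curve of increased nuclear translocation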; further: potency means the concentration at half of the fitted maximal effect); details: U2OS GR-GFP nuclear translocation, laser cytometry, 2 h
[19] = molecular target: Glucocorticoid receptor (Homo sapiens) (UniProt P04150); experiment: GR-EFC Redistribution (AID 451; calls by dose curve; further: potency means the concentration at half of the fitted maximal effect); details: CHO-K1 GR-EFC translocation, beta-gal luminescence, 2 h
Procedure, shortened: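 CHO-K1 cells expressing nuclear EA and GR-ED fragments of b-gal; compounds titrated up to 46 uM final, 2 h at 37 C. GR nuclear translocation read as complemented b-gal luminescence after 1 h RT detection.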

[20] = molecular target: Cytochrome P450 2D6 (Homo sapiens) (UniProt P10635); experiment: qHTS Assay for Inhibitors and Substrates of Cytochrome P450 2D6 (AID 891); further: potency means the concentration at half of the fitted maximal effect; nearly all actives have a fitted effect of over 60% in size
Procedure, shortened: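 Luminescent read-out of luciferin formed by 5 nM human CYP2D6 demethylating 30 uM Luciferin-ME EGE (Km level) over 60 min at room temperature after NADPH regeneration addition. Data normalized to full inhibition by 1.43 uM quinidine.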

Sequence of D(1A) dopamine receptor (Homo sapiens) (P21728 whole entry, looked up): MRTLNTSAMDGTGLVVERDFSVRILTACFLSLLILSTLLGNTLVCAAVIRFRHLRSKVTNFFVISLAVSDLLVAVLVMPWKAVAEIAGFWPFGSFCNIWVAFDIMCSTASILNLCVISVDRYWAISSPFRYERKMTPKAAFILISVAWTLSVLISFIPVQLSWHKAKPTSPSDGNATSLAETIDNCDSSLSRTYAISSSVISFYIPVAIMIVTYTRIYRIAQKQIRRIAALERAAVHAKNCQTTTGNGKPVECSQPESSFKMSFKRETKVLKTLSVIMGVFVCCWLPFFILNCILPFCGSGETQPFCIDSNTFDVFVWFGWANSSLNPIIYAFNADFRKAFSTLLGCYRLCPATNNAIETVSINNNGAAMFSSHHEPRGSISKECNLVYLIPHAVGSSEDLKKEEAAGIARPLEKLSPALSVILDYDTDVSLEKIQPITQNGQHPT
Sequence of Thioredoxin reductase 1, cytoplasmic (Rattus norvegicus) (O89049 whole entry, looked up): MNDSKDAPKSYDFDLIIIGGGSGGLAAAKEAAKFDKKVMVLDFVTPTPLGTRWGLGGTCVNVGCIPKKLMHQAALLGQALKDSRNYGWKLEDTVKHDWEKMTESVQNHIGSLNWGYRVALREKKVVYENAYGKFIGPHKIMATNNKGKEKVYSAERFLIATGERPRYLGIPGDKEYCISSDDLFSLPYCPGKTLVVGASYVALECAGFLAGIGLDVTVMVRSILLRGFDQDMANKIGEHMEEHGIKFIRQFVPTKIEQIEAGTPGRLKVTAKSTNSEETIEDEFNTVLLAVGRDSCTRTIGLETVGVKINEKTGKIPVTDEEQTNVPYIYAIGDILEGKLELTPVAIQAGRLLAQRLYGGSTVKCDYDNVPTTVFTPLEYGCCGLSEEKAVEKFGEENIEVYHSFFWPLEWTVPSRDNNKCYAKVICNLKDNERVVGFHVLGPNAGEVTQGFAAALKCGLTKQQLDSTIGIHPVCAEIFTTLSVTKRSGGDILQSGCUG
Sequence of Glucocorticoid receptor (Homo sapiens) (P04150 whole entry, looked up, the tested form may be a part): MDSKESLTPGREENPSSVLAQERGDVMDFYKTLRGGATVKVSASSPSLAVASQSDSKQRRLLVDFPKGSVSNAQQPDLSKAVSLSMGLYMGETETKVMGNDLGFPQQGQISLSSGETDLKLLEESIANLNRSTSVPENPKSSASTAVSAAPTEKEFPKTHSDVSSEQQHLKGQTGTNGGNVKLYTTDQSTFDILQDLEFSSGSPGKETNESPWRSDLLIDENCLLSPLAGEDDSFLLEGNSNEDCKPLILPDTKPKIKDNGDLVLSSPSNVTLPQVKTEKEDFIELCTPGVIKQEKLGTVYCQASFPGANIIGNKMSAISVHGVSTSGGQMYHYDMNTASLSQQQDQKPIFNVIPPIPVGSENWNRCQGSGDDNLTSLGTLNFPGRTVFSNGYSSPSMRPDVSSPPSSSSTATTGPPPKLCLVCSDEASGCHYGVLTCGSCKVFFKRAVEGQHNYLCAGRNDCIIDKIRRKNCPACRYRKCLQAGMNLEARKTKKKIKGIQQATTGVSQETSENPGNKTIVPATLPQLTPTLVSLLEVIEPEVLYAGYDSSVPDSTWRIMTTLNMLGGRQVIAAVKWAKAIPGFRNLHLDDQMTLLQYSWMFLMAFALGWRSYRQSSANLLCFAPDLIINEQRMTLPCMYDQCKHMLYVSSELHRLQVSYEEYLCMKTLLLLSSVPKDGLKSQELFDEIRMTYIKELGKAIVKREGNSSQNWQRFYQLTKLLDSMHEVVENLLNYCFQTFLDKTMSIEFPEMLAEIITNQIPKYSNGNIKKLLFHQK
Sequence of phosphoglycerate mutase (Leishmania major) (Q4Q090 1-553): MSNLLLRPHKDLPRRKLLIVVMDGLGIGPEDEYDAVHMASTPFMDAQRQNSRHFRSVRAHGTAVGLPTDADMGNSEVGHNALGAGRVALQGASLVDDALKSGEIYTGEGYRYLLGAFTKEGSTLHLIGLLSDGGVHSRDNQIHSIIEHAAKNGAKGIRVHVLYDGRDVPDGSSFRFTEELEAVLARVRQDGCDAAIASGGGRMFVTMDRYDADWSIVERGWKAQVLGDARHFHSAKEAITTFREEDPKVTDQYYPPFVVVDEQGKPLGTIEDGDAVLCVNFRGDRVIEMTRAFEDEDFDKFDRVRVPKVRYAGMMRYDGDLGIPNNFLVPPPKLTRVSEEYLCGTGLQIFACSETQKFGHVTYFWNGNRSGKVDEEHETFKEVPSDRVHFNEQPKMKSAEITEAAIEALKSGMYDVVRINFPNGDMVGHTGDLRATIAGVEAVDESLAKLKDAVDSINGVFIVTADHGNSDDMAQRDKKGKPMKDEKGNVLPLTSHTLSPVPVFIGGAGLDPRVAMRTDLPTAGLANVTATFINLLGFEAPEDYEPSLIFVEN
Sequence of Glucagon-like peptide 1 receptor (Homo sapiens) (P43220 whole entry, looked up): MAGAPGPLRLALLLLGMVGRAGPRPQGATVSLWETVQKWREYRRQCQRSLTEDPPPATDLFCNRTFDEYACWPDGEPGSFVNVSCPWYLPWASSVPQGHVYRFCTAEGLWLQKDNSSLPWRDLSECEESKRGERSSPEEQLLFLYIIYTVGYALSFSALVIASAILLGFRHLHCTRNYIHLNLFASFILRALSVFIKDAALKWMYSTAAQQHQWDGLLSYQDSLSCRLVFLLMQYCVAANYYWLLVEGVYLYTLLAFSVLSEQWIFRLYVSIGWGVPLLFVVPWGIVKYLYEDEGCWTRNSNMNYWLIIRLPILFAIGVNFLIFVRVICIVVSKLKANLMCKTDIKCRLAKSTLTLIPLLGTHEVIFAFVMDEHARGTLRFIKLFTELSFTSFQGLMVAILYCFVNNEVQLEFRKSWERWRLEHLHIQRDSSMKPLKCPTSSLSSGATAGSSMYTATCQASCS
Sequence of Transient receptor potential cation channel subfamily V member 1 (Homo sapiens) (Q8NER1 whole entry, looked up): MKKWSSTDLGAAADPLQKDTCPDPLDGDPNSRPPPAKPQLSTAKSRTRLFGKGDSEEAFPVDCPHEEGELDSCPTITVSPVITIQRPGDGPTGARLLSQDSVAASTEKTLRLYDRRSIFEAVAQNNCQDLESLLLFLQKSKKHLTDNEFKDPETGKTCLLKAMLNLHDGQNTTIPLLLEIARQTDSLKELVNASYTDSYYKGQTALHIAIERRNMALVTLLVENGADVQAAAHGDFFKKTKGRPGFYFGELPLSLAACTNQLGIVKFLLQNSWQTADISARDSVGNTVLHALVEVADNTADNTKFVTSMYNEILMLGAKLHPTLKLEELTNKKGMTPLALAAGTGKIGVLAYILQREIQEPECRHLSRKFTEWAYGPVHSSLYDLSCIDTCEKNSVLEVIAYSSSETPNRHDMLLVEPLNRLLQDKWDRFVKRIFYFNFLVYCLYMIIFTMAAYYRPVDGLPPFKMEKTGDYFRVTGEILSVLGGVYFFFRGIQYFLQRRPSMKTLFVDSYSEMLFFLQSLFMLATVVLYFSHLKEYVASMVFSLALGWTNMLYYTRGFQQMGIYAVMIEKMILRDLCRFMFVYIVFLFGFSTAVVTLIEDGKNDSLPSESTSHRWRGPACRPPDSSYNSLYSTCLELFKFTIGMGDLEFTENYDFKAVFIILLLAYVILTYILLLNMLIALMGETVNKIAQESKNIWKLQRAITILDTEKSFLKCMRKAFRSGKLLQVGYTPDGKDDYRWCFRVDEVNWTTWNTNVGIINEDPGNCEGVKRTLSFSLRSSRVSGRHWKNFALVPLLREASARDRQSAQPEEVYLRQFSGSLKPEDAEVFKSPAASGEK
Sequence of Cytochrome P450 2D6 (Homo sapiens) (P10635 whole entry, looked up): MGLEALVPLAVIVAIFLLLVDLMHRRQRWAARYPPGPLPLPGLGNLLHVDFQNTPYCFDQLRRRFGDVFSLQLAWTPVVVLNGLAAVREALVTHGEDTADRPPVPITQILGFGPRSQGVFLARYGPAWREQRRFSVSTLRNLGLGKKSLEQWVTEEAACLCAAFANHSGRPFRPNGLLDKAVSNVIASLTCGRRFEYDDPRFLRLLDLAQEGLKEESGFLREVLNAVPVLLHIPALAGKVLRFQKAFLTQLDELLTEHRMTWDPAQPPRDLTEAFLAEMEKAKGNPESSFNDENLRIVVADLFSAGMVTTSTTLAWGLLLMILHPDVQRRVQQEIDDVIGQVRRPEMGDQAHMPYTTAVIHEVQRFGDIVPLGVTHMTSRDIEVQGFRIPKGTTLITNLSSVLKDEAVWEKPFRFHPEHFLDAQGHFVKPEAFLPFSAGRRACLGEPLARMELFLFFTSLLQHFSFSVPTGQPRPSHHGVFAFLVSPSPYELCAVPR
Sequence of Phosphoglycerate kinase, glycosomal (Trypanosoma brucei brucei) (P07378 whole entry, looked up): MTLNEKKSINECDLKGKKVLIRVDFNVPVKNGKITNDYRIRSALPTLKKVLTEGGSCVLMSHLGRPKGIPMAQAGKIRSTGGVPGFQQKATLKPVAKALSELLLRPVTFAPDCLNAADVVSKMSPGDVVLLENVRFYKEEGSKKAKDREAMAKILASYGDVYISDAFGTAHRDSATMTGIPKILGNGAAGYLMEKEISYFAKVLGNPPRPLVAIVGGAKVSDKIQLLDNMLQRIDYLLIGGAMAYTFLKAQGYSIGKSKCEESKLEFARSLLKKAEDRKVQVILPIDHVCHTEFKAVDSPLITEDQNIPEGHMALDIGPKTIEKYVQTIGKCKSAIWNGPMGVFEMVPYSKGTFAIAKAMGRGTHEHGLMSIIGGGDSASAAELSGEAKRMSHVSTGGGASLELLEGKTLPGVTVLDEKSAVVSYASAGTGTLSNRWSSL
Sequence of Flap endonuclease 1 (Homo sapiens) (P39748 whole entry, looked up): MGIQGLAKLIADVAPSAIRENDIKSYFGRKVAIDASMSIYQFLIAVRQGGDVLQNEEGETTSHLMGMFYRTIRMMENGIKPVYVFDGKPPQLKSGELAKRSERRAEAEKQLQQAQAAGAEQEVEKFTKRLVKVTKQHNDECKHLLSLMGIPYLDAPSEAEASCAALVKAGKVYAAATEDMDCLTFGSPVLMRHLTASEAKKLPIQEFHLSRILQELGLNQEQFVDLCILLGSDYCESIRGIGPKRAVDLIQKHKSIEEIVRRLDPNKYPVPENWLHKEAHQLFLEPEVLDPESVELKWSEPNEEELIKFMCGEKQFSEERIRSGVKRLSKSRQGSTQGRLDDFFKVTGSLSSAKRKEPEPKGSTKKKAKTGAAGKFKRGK

## C[C@H]1C2Cc3ccc(O)cc3[C@]1(C)CCN2CC1CC1
[1]
  outcome: inactive
[2]
  outcome: inactive
[3]
  outcome: inactive
[4]
  outcome: inactive
[5]
  outcome: inactive
[6]
  outcome: inactive
[7]
  outcome: inactive
[8]
  outcome: inactive
[9]
  outcome: inactive
[10]
  outcome: inactive
[11]
  outcome: inactive
[12]
  outcome: inactive
[13]
  outcome: inactive
[14]
  outcome: inactive
[15]
  outcome: inactive

## CC(C)(O)C1C2OC(=O)C1[C@]1(O)C[C@H]3O[C@]34C(=O)O[C@H]2[C@]14C (stereo not given in full) (tested in a mixture with another compound)
[16]
  outcome: inactive

## COc1cc2c(cc1O)C[C@H]1c3c(cc(OC)c(O)c3-2)CCN1C
[17]
  Potency: 10 µM (active)
[18]
  Potency: > 46 µM
[19]
  Potency: > 46 µM
[20]
  Potency: 6.31 µM (active)
